Assay results published in the supplement of paper PMC11732987, “Enantioselective OTUD7B fragment discovery through chemoproteomics screening and high-throughput optimisation” (Communications Chemistry, 2025).

Experiments:
Test in all cases: log2 ratio of Biotin-Ahx-Ub-VS probe labelling (fragment/DMSO); higher = less target engagement (more negative = stronger competition), active = hit call of the paper (q ≤ 0.05, log2 ratio ≤ -1)
Conditions in all cases: compound concentration: 200 uM; treatment time: 3 h
[1] = molecular target: T1, USP42 (UniProt Q9H9J4)
T1 sequence (whole entry): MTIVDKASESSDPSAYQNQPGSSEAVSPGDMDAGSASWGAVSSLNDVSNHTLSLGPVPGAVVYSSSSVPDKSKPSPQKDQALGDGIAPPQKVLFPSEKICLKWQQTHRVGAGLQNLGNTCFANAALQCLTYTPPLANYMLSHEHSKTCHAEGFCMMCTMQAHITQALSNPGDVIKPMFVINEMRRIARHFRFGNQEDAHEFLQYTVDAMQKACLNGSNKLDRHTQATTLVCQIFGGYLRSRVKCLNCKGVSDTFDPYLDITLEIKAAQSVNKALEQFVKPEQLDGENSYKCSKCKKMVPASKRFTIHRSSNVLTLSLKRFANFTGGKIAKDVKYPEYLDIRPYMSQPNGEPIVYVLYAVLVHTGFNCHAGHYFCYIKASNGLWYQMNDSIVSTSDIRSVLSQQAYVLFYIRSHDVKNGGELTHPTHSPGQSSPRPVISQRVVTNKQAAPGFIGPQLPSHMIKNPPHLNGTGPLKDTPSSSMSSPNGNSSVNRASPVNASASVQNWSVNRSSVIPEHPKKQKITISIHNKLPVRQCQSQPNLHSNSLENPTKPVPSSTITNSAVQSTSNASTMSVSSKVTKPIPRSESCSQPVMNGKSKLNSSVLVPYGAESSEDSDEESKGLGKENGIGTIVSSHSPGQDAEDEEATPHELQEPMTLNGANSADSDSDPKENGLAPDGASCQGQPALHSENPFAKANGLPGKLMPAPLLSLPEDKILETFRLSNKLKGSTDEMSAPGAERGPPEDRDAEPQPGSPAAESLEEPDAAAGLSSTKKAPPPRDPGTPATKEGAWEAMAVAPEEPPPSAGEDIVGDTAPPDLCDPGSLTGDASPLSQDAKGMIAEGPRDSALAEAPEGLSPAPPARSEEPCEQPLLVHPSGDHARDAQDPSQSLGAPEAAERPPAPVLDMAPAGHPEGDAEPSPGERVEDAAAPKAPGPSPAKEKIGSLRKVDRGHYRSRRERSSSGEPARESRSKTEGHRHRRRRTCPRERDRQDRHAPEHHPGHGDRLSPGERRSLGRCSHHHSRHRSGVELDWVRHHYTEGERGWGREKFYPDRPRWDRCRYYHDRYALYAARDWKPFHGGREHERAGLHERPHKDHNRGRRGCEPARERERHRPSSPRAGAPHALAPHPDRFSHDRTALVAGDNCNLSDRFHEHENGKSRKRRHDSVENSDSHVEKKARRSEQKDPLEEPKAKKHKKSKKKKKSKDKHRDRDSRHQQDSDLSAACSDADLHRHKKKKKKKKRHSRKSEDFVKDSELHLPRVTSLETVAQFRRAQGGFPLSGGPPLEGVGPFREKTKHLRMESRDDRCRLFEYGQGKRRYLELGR
How it was run: (§1)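 Using Biotin-Ahx-Ub-VS at 0.5 µM final for 1 h, DUBs were labelled in HEK293T lysate (495 µg per sample) that had first been treated in triplicate with fragment at 200 µM or vehicle for 3 h. NeutrAvidin enrichment, LysC and trypsin digestion and diaPASEF LC-MS/MS followed. Spectronaut label-free quantities were global-median-normalised. Values are average log2 fragment/vehicle ratios by unpaired t-test, using proteins with ≥2 unique peptides.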

[2] = molecular target: USP46 (UniProt P62068)
How it was run: as §1

[3] = molecular target: T2, USP47 (UniProt Q96K76)
T2 sequence (whole entry): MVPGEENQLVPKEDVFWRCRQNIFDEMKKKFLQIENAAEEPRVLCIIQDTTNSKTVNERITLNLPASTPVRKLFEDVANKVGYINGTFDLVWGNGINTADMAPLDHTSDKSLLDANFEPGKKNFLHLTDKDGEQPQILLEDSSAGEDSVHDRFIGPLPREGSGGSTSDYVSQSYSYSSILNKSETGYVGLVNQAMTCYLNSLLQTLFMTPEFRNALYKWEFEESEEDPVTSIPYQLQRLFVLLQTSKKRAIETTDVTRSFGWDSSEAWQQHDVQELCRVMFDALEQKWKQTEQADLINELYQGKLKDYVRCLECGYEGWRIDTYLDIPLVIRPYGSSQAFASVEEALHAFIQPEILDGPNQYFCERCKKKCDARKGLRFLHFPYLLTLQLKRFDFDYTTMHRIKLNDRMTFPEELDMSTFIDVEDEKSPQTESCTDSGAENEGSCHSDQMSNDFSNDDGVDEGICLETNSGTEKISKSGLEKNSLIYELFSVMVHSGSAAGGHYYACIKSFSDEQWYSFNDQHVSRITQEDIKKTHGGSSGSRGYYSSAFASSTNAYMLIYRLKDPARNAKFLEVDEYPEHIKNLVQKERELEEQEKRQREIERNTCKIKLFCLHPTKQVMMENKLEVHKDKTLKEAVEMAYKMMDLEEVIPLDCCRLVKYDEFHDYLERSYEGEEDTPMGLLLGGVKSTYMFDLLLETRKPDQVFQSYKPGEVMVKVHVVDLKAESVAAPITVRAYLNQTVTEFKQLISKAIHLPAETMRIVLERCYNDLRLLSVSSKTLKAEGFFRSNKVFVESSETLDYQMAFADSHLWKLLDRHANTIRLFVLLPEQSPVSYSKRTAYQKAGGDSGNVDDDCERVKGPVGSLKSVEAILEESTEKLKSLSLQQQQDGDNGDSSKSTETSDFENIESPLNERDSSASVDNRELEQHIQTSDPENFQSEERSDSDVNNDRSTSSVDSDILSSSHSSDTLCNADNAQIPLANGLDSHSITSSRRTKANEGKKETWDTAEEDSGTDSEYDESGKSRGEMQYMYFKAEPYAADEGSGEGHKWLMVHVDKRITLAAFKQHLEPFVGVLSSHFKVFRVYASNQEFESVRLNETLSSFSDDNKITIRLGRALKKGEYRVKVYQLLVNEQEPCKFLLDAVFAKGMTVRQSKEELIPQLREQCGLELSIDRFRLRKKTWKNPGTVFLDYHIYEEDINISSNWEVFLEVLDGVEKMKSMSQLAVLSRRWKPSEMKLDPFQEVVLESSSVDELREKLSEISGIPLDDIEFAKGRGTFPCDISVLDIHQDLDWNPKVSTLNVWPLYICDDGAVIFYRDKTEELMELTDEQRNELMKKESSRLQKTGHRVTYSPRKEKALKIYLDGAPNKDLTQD
How it was run: as §1

[4] = molecular target: T3, USP48 (UniProt Q86UV5)
T3 sequence (whole entry): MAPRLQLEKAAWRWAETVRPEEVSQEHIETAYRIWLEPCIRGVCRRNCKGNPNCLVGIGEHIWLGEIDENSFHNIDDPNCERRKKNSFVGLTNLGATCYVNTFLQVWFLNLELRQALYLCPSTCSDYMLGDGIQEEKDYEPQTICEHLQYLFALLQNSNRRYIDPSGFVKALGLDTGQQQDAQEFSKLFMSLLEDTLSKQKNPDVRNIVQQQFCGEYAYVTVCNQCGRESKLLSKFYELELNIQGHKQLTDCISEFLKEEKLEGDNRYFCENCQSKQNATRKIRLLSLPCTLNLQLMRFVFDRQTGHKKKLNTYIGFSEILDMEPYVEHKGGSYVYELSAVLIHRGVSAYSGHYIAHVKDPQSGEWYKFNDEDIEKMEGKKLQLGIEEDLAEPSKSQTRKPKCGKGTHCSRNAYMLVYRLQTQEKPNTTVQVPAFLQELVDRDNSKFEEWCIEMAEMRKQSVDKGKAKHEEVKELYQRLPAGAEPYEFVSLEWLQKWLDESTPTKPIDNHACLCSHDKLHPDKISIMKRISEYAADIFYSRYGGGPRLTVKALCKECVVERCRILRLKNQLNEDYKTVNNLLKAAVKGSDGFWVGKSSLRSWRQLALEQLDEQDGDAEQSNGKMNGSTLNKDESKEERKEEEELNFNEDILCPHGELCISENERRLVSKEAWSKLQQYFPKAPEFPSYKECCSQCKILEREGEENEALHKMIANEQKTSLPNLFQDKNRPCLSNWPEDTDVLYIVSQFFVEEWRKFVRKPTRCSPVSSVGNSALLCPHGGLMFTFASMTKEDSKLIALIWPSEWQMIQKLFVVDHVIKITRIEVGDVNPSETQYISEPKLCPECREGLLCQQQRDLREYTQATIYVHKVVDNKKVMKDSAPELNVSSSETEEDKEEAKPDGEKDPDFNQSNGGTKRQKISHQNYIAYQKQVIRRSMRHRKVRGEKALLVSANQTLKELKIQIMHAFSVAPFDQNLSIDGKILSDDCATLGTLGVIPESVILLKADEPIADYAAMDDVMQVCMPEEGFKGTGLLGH
How it was run: as §1

[5] = molecular target: T4, USP5 (UniProt P45974)
T4 sequence (whole entry): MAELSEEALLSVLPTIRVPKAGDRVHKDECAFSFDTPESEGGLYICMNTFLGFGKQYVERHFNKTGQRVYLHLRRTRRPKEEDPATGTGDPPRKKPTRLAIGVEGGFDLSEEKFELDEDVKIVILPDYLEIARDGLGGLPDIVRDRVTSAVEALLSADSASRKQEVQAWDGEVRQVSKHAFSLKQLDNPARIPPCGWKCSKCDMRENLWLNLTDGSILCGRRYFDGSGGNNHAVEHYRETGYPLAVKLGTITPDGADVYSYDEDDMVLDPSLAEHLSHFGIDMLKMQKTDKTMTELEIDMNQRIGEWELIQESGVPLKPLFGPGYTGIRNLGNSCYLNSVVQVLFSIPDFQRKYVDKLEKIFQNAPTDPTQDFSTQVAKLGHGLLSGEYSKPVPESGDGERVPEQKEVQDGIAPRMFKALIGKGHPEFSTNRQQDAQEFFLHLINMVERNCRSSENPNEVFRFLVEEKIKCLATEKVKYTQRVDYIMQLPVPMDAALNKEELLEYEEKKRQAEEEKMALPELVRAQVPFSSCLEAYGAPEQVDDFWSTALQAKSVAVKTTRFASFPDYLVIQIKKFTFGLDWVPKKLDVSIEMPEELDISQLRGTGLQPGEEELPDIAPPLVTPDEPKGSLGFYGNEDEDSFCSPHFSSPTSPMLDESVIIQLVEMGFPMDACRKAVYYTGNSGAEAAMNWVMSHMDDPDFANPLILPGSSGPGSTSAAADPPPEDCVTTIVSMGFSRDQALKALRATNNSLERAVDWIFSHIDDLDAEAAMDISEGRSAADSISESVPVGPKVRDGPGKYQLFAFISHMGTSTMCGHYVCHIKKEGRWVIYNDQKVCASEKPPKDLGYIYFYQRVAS
How it was run: as §1

[6] = molecular target: USP54 (UniProt Q70EL1)
How it was run: as §1

[7] = molecular target: USP7 (UniProt Q93009)
How it was run: as §1

[8] = molecular target: T5, USP8 (UniProt P40818)
T5 sequence (whole entry): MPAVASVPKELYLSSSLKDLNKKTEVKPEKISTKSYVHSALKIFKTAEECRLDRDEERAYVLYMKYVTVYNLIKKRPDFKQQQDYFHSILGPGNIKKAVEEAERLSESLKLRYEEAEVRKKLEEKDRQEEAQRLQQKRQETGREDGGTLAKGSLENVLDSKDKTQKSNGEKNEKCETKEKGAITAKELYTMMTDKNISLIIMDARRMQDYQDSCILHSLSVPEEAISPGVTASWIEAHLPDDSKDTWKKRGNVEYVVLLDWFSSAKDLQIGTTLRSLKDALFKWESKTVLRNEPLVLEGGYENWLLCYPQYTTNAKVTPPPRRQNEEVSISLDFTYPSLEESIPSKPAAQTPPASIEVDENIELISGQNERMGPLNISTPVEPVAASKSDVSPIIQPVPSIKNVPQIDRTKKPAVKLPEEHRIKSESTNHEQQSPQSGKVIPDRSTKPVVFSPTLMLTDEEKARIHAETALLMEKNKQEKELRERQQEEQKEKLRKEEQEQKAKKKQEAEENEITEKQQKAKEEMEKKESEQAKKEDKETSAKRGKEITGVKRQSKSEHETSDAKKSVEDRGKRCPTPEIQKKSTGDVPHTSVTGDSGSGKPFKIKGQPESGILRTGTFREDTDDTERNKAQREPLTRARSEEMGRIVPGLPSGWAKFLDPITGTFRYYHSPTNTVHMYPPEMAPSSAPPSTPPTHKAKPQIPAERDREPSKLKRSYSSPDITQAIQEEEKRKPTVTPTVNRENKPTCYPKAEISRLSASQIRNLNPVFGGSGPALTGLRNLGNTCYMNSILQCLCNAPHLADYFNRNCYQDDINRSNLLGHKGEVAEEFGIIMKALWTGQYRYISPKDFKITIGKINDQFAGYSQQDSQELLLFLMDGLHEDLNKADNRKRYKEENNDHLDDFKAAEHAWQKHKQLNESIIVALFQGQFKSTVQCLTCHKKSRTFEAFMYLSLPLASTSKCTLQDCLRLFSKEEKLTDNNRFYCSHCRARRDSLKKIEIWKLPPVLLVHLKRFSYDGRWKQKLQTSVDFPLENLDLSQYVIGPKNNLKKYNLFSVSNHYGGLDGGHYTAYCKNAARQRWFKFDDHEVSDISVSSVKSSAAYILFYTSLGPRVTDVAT
How it was run: as §1

Measured: log2 ratio of Biotin-Ahx-Ub-VS probe labelling

Chain of USP7 (Q93009 whole entry, looked up): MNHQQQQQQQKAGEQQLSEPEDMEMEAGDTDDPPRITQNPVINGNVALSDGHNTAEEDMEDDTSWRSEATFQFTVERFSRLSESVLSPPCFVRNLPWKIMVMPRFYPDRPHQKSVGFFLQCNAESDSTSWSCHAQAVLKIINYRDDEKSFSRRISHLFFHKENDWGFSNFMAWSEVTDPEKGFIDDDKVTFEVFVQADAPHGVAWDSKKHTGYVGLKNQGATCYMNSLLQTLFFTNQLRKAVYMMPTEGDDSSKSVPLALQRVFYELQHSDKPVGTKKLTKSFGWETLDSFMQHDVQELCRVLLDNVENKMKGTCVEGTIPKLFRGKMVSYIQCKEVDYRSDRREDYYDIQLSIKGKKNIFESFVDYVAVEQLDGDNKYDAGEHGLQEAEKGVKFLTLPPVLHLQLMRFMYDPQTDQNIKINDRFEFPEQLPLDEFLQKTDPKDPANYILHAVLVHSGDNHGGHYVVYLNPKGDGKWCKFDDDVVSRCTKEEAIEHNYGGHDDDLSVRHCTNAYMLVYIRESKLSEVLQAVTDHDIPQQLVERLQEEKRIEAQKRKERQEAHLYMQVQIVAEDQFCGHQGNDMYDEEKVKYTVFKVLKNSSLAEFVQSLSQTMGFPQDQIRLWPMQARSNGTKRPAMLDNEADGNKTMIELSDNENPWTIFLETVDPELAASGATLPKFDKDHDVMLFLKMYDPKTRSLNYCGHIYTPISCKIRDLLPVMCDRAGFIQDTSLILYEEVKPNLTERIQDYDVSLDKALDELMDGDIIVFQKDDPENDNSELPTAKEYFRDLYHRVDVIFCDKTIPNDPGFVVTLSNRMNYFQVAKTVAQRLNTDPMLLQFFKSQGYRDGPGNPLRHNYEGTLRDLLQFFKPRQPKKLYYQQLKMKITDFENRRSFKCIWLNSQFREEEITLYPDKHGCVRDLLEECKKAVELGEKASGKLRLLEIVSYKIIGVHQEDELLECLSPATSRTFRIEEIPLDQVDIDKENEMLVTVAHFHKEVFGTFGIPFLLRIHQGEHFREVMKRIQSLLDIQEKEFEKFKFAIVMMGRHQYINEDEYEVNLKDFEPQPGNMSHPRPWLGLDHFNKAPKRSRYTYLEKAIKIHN
Chain of USP46 (P62068 whole entry): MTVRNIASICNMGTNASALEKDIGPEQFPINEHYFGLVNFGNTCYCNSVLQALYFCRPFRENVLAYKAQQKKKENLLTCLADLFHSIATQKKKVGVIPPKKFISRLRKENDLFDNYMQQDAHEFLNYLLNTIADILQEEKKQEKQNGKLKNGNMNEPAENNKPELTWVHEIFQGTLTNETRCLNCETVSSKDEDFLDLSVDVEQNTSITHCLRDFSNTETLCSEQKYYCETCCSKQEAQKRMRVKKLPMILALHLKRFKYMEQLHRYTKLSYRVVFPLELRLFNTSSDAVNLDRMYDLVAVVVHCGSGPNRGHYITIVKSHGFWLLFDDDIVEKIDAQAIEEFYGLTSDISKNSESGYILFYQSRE
Chain of USP54 (Q70EL1 whole entry): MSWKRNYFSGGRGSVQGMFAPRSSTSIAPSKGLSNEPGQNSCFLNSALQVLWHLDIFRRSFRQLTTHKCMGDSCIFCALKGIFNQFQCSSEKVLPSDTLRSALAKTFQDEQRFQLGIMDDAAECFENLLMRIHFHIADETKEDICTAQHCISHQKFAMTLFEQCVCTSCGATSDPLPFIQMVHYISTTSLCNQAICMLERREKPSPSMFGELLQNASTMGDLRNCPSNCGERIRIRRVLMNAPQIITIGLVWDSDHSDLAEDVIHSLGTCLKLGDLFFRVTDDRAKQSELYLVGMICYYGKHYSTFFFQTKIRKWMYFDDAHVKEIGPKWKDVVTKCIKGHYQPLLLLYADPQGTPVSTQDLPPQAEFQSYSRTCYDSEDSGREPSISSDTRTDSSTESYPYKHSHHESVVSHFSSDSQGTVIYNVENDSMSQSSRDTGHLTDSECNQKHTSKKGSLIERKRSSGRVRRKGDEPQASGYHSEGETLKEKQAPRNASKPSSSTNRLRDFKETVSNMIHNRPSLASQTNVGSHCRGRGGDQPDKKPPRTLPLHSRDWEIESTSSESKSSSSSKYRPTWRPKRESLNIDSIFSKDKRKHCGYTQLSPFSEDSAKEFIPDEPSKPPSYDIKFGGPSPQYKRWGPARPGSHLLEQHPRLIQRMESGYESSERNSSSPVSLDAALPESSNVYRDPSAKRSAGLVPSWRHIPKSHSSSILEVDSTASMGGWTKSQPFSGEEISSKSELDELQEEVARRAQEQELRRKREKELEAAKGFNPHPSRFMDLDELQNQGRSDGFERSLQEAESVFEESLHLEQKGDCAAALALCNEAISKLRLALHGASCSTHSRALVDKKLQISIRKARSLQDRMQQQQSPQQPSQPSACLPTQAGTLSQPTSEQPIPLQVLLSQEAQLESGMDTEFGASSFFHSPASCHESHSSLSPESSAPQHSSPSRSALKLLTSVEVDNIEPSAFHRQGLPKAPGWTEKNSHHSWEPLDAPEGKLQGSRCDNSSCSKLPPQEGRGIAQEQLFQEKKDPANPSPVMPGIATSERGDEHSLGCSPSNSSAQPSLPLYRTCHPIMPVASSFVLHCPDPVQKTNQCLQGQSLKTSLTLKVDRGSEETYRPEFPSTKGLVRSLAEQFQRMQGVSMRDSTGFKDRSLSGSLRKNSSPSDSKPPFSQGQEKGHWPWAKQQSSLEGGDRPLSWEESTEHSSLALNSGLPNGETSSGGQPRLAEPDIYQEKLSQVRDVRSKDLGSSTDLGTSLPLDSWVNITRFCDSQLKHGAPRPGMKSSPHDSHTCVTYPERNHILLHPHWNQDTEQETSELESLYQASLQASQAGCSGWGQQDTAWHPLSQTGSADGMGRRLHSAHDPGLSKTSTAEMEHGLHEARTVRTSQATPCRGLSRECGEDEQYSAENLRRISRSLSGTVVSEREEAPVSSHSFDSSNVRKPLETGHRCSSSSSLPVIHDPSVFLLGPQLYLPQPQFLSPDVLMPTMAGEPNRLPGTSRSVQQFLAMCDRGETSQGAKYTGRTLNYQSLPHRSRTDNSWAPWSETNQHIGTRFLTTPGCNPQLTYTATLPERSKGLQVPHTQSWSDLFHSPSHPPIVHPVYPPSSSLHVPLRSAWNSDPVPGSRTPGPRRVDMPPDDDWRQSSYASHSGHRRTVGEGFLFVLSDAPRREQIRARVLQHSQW

O=C(CCl)N1CCCC2CCCCC21 (stereo not drawn)
inactive: [1] 0.484 | [2] -0.132 | [3] -0.696 | [4] -0.516 | [5] 0.0316 | [6] 0.268 | [7] -0.486 | [8] -0.0438
